According to ChEMBL document CHEMBL3988442, “University of Dundee, Small-Polar-MMV Screening Library” (2021):
For some of these results: Entries with a potency or affinity are not part of this list.

Tests used:
Set-up in all cases: scale not given: direction of the effect not stated beside the values
[1] = target: Protein translocase subunit SecA (Escherichia coli (strain K12)) (UniProt P10408); assay: Assay to Identify E. coli SecA ATPase Inhibitors; type: functional; conditions: 30 µM
[2] = target: T1, Ubiquitin-activating enzyme e1, putative (Leishmania donovani (strain BPK282A1)) (UniProt E9BSI1); assay: Leishmania donovani Ubiquitin Activating Enzyme (LdE1); type: functional; conditions: 30 µM
T1 sequence (whole entry): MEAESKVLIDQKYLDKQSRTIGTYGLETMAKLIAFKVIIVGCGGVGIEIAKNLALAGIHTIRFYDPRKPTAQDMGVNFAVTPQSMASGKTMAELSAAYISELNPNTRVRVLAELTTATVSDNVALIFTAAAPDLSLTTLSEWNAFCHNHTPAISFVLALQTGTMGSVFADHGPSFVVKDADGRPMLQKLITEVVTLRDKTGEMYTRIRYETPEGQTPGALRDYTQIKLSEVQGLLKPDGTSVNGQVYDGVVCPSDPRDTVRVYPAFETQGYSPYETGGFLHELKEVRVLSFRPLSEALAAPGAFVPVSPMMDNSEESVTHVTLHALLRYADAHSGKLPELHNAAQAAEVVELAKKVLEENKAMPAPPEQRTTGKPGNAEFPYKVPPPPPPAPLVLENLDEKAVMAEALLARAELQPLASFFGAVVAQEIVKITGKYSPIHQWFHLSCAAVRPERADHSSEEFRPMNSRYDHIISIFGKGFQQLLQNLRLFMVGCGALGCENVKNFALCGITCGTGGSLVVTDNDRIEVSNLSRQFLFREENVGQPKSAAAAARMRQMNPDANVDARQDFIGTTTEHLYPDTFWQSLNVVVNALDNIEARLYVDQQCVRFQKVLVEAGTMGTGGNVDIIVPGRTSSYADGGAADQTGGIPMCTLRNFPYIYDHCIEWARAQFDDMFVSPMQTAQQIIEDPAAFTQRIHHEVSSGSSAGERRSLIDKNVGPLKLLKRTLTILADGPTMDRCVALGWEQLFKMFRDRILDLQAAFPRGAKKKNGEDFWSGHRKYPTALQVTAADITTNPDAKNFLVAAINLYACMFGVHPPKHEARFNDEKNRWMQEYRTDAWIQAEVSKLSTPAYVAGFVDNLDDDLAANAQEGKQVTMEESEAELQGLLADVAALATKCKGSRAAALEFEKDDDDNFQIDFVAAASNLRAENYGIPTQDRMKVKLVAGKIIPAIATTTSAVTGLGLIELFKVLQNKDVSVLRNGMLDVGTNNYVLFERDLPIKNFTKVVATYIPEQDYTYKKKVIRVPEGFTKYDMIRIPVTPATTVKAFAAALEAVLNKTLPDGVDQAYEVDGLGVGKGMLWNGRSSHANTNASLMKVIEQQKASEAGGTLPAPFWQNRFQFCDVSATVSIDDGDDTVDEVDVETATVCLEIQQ

[3] = target: AMP-activated protein kinase, AMPK (Homo sapiens) (UniProt P54646+O43741+P54619+Q9UGJ0+Q9Y478+Q13131+Q9UGI9); assay: AMP-dependent Kinase enzyme assay. An in vitro enzyme assay that detects ADP turnover that is directly proportional to AMPK activity. This uses naive AMPK that is activated during the assay with MK-8722; type: functional; conditions: 30 µM
[4] = target: Sialic acid-binding Ig-like lectin 9 (Homo sapiens) (UniProt Q9Y336); assay: Hs-Siglec9 ALPHAscreen SOP 20170721; conditions: 10 µM
Sialic acid-binding Ig-like lectin 9 (Homo sapiens), sequence (Q9Y336 whole entry): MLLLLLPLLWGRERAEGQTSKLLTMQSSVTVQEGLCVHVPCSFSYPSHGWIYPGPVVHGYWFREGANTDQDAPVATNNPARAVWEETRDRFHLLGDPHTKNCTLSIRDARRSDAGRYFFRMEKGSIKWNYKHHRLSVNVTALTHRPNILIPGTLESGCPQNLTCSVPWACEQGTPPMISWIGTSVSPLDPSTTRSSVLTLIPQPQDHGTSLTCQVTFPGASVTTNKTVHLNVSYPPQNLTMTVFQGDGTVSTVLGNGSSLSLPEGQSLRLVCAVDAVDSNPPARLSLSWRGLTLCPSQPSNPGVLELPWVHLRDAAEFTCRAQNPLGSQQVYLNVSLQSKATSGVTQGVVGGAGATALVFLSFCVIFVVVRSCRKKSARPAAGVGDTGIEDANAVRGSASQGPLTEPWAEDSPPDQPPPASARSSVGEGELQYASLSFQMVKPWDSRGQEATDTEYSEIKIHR

Trypanosoma cruzi = assay: Trypanosoma cruzi phosphomannomutase and mannose-1-phosphate guanylyltransferase assay; type: functional; conditions: 10 µM
[5] = target: T2, Arginase-2, mitochondrial (Homo sapiens) (UniProt P78540); assay: in vitro enzyme assay to detect the production of urea directly proportional to the activity of Arginase II; type: functional; conditions: 33.3 µM; note: in the data most compounds retested in dose-response had high values
T2 sequence (whole entry): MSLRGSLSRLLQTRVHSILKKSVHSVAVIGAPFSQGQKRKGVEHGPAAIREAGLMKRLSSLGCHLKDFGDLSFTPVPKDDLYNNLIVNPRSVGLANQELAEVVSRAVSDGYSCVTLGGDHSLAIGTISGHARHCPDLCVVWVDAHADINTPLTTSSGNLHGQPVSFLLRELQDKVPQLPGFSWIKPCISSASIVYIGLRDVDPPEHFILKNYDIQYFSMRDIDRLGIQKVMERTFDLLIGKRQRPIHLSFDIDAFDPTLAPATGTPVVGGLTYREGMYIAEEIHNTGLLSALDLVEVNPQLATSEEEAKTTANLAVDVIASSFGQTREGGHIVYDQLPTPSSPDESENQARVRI

[6] = target: T3, Proteasome subunit beta (Trypanosoma cruzi) (UniProt O96673); assay: Trypanosoma cruzi proteasome chymotrypsin-like activity (TcProtChymo) assay.; note: in the data most compounds retested in dose-response had high values; type: functional; conditions: 9.37 µM
T3 sequence (whole entry): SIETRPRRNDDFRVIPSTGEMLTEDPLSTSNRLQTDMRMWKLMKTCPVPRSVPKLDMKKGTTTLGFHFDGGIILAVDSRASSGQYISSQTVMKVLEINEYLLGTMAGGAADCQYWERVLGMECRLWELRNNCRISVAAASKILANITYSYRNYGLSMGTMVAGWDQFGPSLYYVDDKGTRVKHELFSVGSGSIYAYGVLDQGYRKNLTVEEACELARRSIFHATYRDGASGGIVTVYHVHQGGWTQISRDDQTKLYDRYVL

Homo sapiens = species on record: Homo sapiens; assay: To identify inhibition of the IFN signalling (Jak-Stat) pathway via expression of an eGFP reporter gene under the control of an IFN-stimulated response element (ISRE) containing MxA promoter.; type: functional; conditions: 30 µM
[7] = target: T4, Tyrosyl-tRNA synthetase, putative (Trypanosoma cruzi (strain CL Brener)) (UniProt Q4DSP6); assay: Trypanosoma cruzi tyrosyl tRNA synthetase (TcYRS) _High Tyrosine SOP; type: functional; conditions: 30 µM; note: in the data most compounds retested in dose-response had high values
T4 sequence (whole entry): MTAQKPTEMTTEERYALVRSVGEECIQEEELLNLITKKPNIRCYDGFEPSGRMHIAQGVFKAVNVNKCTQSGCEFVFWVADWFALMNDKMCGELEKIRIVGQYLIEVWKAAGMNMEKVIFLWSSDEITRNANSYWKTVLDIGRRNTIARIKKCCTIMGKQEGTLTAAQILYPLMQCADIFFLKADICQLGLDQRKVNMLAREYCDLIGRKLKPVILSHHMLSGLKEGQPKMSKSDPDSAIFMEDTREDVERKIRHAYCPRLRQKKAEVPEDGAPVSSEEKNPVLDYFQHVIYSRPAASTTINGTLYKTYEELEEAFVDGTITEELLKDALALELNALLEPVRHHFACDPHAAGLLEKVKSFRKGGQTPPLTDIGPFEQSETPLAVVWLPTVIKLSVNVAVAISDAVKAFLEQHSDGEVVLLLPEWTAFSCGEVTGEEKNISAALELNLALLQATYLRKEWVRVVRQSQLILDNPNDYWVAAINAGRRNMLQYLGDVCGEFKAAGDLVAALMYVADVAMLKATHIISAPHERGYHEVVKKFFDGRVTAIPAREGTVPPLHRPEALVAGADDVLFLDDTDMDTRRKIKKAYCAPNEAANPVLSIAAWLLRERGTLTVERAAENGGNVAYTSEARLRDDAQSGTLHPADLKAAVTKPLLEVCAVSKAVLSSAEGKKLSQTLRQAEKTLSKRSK

[8] = target: T4, Tyrosyl-tRNA synthetase, putative (Trypanosoma cruzi (strain CL Brener)); assay: Trypanosoma cruzi tyrosyl tRNA synthetase (TcYRS) SOP; type: functional; conditions: 30 µM
[9] = target: Chromo domain-containing protein 1 (Saccharomyces cerevisiae (strain ATCC 204508 / S288c) (Baker's yeast)) (UniProt P32657); assay: ScCHD-1 Enzyme Inhibition Assay; type: functional; conditions: 30 µM; note: in the data most compounds retested in dose-response had high values
Chromo domain-containing protein 1 (Saccharomyces cerevisiae (strain ATCC 204508 / S288c) (Baker's yeast)), sequence (P32657 whole entry, the tested form may be a part): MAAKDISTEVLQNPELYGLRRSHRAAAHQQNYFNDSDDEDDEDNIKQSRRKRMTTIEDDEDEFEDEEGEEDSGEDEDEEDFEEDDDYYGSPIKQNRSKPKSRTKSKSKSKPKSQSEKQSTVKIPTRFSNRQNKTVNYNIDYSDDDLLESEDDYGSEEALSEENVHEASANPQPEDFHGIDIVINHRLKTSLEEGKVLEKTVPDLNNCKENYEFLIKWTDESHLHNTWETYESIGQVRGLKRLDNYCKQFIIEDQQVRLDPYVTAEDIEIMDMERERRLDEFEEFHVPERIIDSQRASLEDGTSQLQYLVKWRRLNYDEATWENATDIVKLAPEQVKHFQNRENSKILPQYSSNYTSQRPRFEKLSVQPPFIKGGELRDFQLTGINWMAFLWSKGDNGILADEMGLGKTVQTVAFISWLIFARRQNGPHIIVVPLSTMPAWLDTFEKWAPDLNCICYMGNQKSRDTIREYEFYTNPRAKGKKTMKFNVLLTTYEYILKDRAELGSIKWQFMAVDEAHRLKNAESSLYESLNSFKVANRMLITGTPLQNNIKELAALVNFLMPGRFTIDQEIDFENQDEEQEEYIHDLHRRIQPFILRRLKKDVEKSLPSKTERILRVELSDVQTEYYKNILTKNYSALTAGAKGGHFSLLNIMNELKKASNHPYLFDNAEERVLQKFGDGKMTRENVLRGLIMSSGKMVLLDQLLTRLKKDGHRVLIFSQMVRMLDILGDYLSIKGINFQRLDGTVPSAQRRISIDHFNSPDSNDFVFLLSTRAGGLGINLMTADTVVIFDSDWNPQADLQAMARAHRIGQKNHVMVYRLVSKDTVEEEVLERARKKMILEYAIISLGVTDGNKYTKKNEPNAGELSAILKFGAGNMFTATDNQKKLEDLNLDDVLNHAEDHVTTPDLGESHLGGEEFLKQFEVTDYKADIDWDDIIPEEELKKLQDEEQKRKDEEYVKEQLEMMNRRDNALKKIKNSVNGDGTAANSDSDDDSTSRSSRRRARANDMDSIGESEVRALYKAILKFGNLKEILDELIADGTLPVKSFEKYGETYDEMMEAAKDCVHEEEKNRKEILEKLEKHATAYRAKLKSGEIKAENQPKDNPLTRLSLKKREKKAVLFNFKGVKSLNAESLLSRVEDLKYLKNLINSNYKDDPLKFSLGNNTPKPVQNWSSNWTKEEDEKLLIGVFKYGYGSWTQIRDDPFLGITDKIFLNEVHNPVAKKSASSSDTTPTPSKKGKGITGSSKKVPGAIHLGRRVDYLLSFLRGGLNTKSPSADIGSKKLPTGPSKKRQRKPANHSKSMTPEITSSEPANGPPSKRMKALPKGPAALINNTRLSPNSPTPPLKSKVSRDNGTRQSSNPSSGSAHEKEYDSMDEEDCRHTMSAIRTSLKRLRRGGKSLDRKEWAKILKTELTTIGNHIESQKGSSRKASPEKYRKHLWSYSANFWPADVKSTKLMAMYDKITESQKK

Protein translocase subunit SecA (Escherichia coli (strain K12)), sequence (P10408 whole entry): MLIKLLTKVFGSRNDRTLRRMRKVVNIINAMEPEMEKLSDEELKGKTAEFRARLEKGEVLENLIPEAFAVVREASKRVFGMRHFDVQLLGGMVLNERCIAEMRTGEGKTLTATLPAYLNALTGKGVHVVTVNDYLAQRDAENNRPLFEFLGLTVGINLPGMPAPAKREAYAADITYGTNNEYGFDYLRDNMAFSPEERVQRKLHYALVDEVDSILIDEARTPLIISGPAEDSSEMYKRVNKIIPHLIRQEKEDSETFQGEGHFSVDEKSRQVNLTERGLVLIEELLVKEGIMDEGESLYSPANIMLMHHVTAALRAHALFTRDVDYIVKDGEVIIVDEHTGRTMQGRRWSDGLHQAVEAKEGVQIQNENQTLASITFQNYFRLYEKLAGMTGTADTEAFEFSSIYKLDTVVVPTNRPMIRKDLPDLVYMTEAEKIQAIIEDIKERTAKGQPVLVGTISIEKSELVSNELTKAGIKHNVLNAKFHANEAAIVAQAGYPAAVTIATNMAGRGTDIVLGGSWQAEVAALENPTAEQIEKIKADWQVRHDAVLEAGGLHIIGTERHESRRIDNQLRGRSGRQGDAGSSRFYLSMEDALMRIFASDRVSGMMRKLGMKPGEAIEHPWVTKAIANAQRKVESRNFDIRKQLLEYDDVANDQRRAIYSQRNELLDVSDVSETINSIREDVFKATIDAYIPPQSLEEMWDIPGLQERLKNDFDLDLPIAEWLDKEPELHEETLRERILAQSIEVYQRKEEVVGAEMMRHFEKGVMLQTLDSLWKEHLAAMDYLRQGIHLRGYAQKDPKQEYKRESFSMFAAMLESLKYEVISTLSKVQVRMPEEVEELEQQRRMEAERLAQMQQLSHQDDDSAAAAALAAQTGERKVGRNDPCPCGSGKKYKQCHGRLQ

Compound | Percent Effect [1] | Percent Effect [2] | Percent Effect [3] | Percent Effect [4] | Percent Effect (Trypanosoma cruzi) | Percent Effect [5] | Percent Effect [6] | Percent Effect (Homo sapiens) | Percent Effect [7] | Percent Effect [8] | Percent Effect [9]
Clc1ccc2cccnc2c1CN1CCCC(Cn2cncn2)C1 (configuration not stated) | -4.92% | 0% | -3.69% | 7.75% | 0.279% | 1.66% | 12% | 18.1% | 7.92% | 13.4% | 3.69%
COc1ccc(-n2cnnc2SCCC#N)cn1 | -2.65% | 8% | 0.911% | 11.1% | 4.38% | 18.2% | 11.3% | -11.2% | 6.01% | 21% | -6.98%
CCc1ncc(C(=O)NCCNC(=O)Cc2ccc(F)cc2)s1 | -1.95% | 8% | -16.6% | 11.1% | 5.55% | 16.7% | 11.3% | -8.05% | 7.1% | 16.1% | -3.11%
COc1ccc(C(=O)N2Cc3c(Cn4ccnc4)nn(C)c3C2)cc1 | -2.78% | 8% | 5.76% | -5.42% | 3.15% | -1.63% | 12.1% | 7.14% | 5.32% | 11.5% | -3.95%
O=S(=O)(Cc1ccccc1)NCc1ccco1 | -2.2% | -1.39% | 13.3% | 0.175% | 0.68% | 0% | -1.4% | 6.12% | 3.16% | 2.56% | 0.387%
CC(C)Oc1ncnc2c1CCN(Cc1cccs1)CC2 | 3.01% | 0% | 24.6% | 8.66% | -0.193% | -43.9% | 3.76% | 8.59% | 6.25% | 10% | -1.96%
CCOc1ccc(-c2ccnc(CC)n2)cc1C(=O)O | 0.91% | 10.8% | -5.65% | 16.4% | 2.9% | -0.476% | 20% | -11.8% | 8.99% | -2.44% | -1.49%
Cc1cnn(CC2CCCCN2Cc2nc(-c3ccoc3)no2)c1 (configuration not stated) | -1.89% | 16.2% | -6.06% | 4.87% | 5.19% | -5.61% | 7.75% | 21.5% | 8.37% | 23.5% | -6.74%
c1ccc(-c2cc(CN3CCC(c4ccn[nH]4)CC3)on2)cc1 | -3.15% | -2.7% | -3.14% | 8.25% | -1.54% | -0.952% | 17.2% | 42.5% | 0.529% | 7.32% | -3.02%
CC(C)Oc1ccc(CSc2nnc(CN3CCCC3=O)o2)cc1 | -7.37% | -5.33% | -6.5% | 10% | 8.28% | 1.04% | 9.24% | 13.4% | 1.64% | 6.17% | -3.99%
O=C(c1cccc(F)c1)N1CCN2C[C@H](OCc3cccnc3)C[C@H]2C1 | -4.82% | 10.7% | 5.61% | 1.34% | -3.15% | 6.29% | 10.7% | 8.83% | 3.19% | 14.1% | -3.02%
CCN1CCn2c(C)cnc2C12CCN(C(=O)c1ccc(Cl)cc1)CC2 | -4.5% | 10.7% | 9.36% | -7.09% | -6.95% | -59% | 11.1% | 4.01% | 2.08% | 10% | -6.26%
CCn1cc(CN2CC3CCCN3C[C@H]2C)c(C)n1 (some centres not stated) | -2.31% | 9.46% | 3.58% | -8.58% | -1.98% | -2.09% | 20.3% | 2% | 4.3% | 9.09% | -14.7%
CCn1nc(C)c2nnn(CC(=O)Nc3cccc(Cl)c3)c(=O)c21 | -4.67% | -6.67% | 1.25% | 3.3% | 4.13% | -5.11% | 12.9% | -22.7% | 6.35% | 7.69% | -7%
Fc1ccc(CN2CC[C@H]3O[C@@H](COCC4CCOCC4)CC[C@H]32)cc1 | -5.06% | 5.33% | 10.6% | -6.01% | -7.48% | -0.233% | 3.08% | 17.6% | -1.06% | -1.28% | -7.73%
COCc1nc(C(=O)N2CCCCC2Cn2cc(C)cn2)cs1 (configuration not stated) | -5.14% | -2.6% | 6.14% | -7.79% | -5.19% | -1.47% | 5.42% | 6.8% | -1.91% | -4.71% | -21.5%
CCc1n[nH]c(C2CN(C(=O)c3cnns3)CCO2)n1 (configuration not stated) | -3.59% | 0% | 2.14% | -2.18% | -4.63% | -19% | 2.7% | 15.6% | 1.48% | -3.8% | -1.39%
